# PubChem BioAssay (Tox21)
# Results filed as inconclusive are left out. A call without a number means that no potency is given here. Active and inactive are the calls of the source. Calls follow the shape of the dose curve; as a rule, active = well fitted cell-killing curve with a large enough effect in the repeat runs; inconclusive = weak or mixed curves, or effect the other way; inactive = flat fitted curve, though single readings scatter.
# How the values were obtained:
# [1] = cAMP Responsive Elements (CRE) small molecule antagonists, cell-based qHTS assay: qHTS cell viability counter screen (AID 2060913); also: nearly all actives have a fitted effect of over 40% in size
# Outline: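 Steps: cells plated and held 18 hrs at 37 C/5% CO2; compounds and NKH477 (0.25 uM final) added; 3 hrs incubation; reporter substrate read; CellTiter-Glo added to measure cytotoxicity by luminescence.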
# [2] = cAMP Responsive Elements (CRE) small molecule agonists, cell-based qHTS assay: qHTS cell viability counter screen (AID 2060914);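 also: viability read after 3 h of compound exposure; nearly all actives have a fitted effect of over 50% in size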
# Outline: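 CRE-bla HEK293T cells in 10% dialyzed FBS medium were exposed to compounds for 3 h at 37C after 18 h plating. CellTiter-Glo was then added in the same wells, and luminescence was read after 30 min at room temperature.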
SMILES,Potency [1],Potency [2]
COC(=O)c1cc(C(=O)OC)cc(S(=O)(=O)O)c1,inactive,inactive
Cc1occc1SSc1ccoc1C,inactive,inactive
NC(=O)COCCN1CCN(C(c2ccccc2)c2ccc(Cl)cc2)CC1 (configuration not stated),inactive,inactive
Oc1c(I)cc(I)c2cccnc12,inactive,inactive
CC1c2ccccc2CN1NC(=O)c1ccc(Cl)c(S(N)(=O)=O)c1 (configuration not stated),inactive,inactive
C/C(Cl)=C/CCl,inactive,inactive
